Measured values published in PubChem BioAssay AID371 (SRMLSC, 2006).
The whole screen tested about 3,300 compounds, of which about 280 (8.5%) were called active.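 How the source made its calls: active means mean growth inhibition over the two runs of 50% or more; inactive means mean growth inhibition under 50%.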 The list comes from a sample in which actives are over-represented; it also holds similar structures and randomly drawn compounds.

Assay: A549 NSCLC cell proliferation inhibitors – ATP luminescence, human non-small cell lung line, primary screen (AID 371);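 further: compound exposure lasted 72 h before the ATP read; 0% = untreated cell signal and 100% = no luminescence left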
Conditions: at 10 µM, active compounds read high

Growth inhibition, active:
N#CC1=C(SCC(=O)c2ccc(Cl)cc2)NC2=C(C(=O)CCC2)C1c1ccco1 (stereo not given) 80%, Cc1ccccc1N1C(=O)CC(Sc2nnc(-c3ccccc3)o2)C1=O (stereo not given) 56.6%, COc1ccc(CCN2CCC(Nc3nc4ccccc4n3Cc3ccc(F)cc3)CC2)cc1 95.5%, COc1cccc(N2CCN(c3ncnc4c3[nH]c3ccc(F)cc34)CC2C)c1 (stereo not given) 93%, N#Cc1nc(-c2cccs2)oc1NCc1ccc2c(c1)OCO2 51.8%, CCCN(CCC)c1nc2ccccc2nc1C(C#N)C(=O)OC(C)COC (stereo not given) 52.1%, CCCCCCCCNC(C)C(O)c1ccc(SC(C)C)cc1 (stereo not given) 92.4%, COc1ccc(OC)c(NS(=O)(=O)c2ccc(N3CCCC3=O)cc2)c1 62.5%, Cc1ccc2[nH]c3c(N4CCN(Cc5ccccc5)CC4)ncnc3c2c1 80.6%, CCCCc1ccc(NC(=O)CSC2=C(C#N)C(c3ccco3)C3=C(CCCC3=O)N2)cc1 (stereo not given) 57.6%, CCC(=O)Oc1ccc(C(CC)C(CC)c2ccc(OC(=O)CC)cc2)cc1 (stereo not given) 62.3%

Growth inhibition, inactive:
CCO/C(C)=N/n1c2nc3ccccc3nc2c2c(=O)n(CC(C)C)c(C)nc21 3.19%, COC(=O)/C(C#N)=C1/SC=C(C)N1c1ccccc1 4.54%, CCOC(=O)c1[nH]c2ccc(F)cc2c1NC(=O)CCN1CCSCC1 0.98%, CCCCc1[nH]c(=O)c(C#N)c2c1CSC(C)(C)C2 7.58%, COC(=O)c1ccccc1OCc1cccc(C)n1 6.89%, Cc1c(NC(=O)c2ccc(=O)oc2)c(=O)n(-c2ccccc2)n1C -1.44%, O=c1c2ccccc2ncn1Cc1ccco1 1.72%, COc1ccccc1-c1c(C)oc2c(CN3CCN(C)CC3)c(O)ccc2c1=O -0.86%, O=C(NCCCn1ccnc1)C(Cc1ccccc1)N1C(=O)c2ccccc2C1=O (stereo not given) 2.6%, COc1ccc(C2C=C(c3ccc(C)cc3)Nc3ncnn32)cc1 (stereo not given) 30.1%, Clc1ccc2[nH]c3c(NCCN4CCOCC4)ncnc3c2c1 34.3%, CN1CCN(CCCCC(=O)c2ccccc2)CC1 6%, N#Cc1nc(COc2ccccc2F)oc1NCCCn1ccnc1 5.01%, CCOC(=O)C1CCN(c2ncnc3c2cnn3-c2ccc(OC)cc2)CC1 4.94%, O=C1OC2CCC1(c1ccccc1)C2 (stereo not given) -2.09%, Cc1nnc2n(-c3ccccc3)c(=O)c3c4c(sc3n12)COC(C(C)C)C4 (stereo not given) 13.4%, COc1cc(C)nc(Oc2ccc(OCCOc3ccc(C)cc3)nn2)n1 6.13%, CCOc1cccc(-c2nnc3sc(COc4ccccc4)nn23)c1 3.57%, Cc1cc(SCCC(=O)O)nc2ccccc12 -1.53%, CCCCCCn1c(SCCN2CCOCC2)nc2c1c(=O)[nH]c(=O)n2C 7.31%, CCN1CCc2c(C#N)c(N3CCOCC3)nc(NCc3ccccc3)c2C1 23.9%, CN(C)CCCOC(=O)c1ccc(Cl)cc1Cl 5.84%, COc1ccccc1NC(=O)C1=C(C)NC(SCC(=O)c2ccc(C)cc2)=C(C#N)C1c1ccco1 (stereo not given) 18.3%, CC(C)N1CCc2c(sc(N)c2C#N)C1 17.2%, Cc1ccc2cc(CNC(C)(C)C)c(=O)[nH]c2c1 -14.5%, CC(C)c1nc2n[nH]c(N)c2c2c1CCC2 -2.18%, CCOC(=O)c1[nH]c2ccccc2c1N=CN(CC)CC 1.27%, N#Cc1ccc(-c2cccnc2)nc1SCC(=O)Nc1sc2c(c1C#N)CCC2 14.6%, N/C(=N\S(=O)(=O)c1ccc(Cl)s1)c1ccccc1 13.5%, CC(=O)c1cc2c(=O)c3ccccc3oc2nc1C -5.08%, CC1(C)CC(=O)C(CCCN2C(=O)c3ccccc3C2=O)C(=O)C1 0.69%, Fc1ccccc1-c1nc(N2CCCCC2)c2ccccc2n1 47.5%, Oc1ccccc1CNn1cnnc1 7.07%, Cc1ccc(-n2ncc3c(N4CCN(c5ccccc5)CC4)ncnc32)c(C)c1 32.8%, CCC1CCCCN1c1nc(-c2cccc(OC)c2O)nc2ccccc12 (stereo not given) 45%, CCOC(=O)CSc1nc(N)c2c3c(sc2n1)CCCC3 -5.16%, COc1ccc(C2C(C#N)=C(N)SC(N)=C2C#N)cc1OC 2.23%, Cc1cc(C)c2c(N)c(C(=O)c3ccccc3)oc2n1 19.9%, CCN(CC)CCNC(=O)c1cc(S(C)(=O)=O)ccc1OC -4.61%
